Here are results for 8 molecules from PubChem BioAssay (EPA / NIEHS).

Test [1] in a line: ATG_E_Box_CIS: Attagene CIS-FACTORIAL HepG2 Assay for human Enhancer Box (E-box) (AID 2282936). As to conditions: HepG2 E-box cis-reporter transcription, actives raise or lower the signal. The method in brief:
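In this cell-based setup, HepG2 cells bearing transfected promoter-driven reporter units were exposed to chemicals for 24 h; reporter transcripts were amplified, 6-FAM-labelled, cut with HpaI and sized by capillary electrophoresis.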

Test [2] in a line: ATG_M_61_CIS: Attagene CIS-FACTORIAL HepG2 Assay for M61 Transcription Factor (Internal Marker) (AID 2282937). The following applies: HepG2 Attagene CIS-FACTORIAL M61 internal marker reporter; actives raise or lower the signal. An outline of the steps: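 Cells were transfected with reporter units under cis-regulatory promoters, treated with chemicals for 24 h, then lysed for RNA. Reporter transcripts were quantified by RT-PCR and capillary electrophoresis, and activity was fitted bidirectionally against DMSO.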

Test [3] is described as follows: ATG_M_19_CIS: Attagene CIS-FACTORIAL HepG2 Assay for M19 Transcription Factor (Internal Marker) (AID 2282939). As to conditions: HepG2 Attagene CIS-FACTORIAL M19 internal marker reporter; actives raise or lower the signal. The method in brief: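 In this multiplexed cell assay, transiently transfected HepG2 reporter units report endogenous transcription-factor activity; after 24 hours of treatment, labelled reporter cDNA fragments are quantified by capillary electrophoresis and fitted bidirectionally against DMSO.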

Test [4] is described as follows: ATG_ERE_CIS: Attagene CIS-FACTORIAL HepG2 Assay for Estrogen Response Element (ERE) (AID 2282940). The following applies: HepG2 ERE cis-reporter, Attagene RNA transcript; actives raise or lower the signal. An outline of the steps:
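Measuring endogenous transcription factor output, the assay doses transfected HepG2 cells for 24 hours and quantifies reporter transcripts by fluorescent RT-PCR and capillary electrophoresis, with DMSO as baseline.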

Test [5] can be described thus: ATG_Ets_CIS: Attagene CIS-FACTORIAL HepG2 Assay for human Erythroblast Transformation Specific (ETS) (AID 2282941). The following applies: HepG2 ETS cis-reporter transcription, actives raise or lower the signal. An outline of the steps:
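Endogenous transcription factor activity read as reporter mRNA via RT-PCR and capillary electrophoresis, with gain or loss fitted bidirectionally against DMSO. Human HepG2 liver cells, transiently transfected CIS reporter constructs, 24 h exposure.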

The target in test [6] is Hepatocyte nuclear factor 3-beta (Homo sapiens) (UniProt Q9Y261). As to the kind of experiment: ATG_FoxA2_CIS: Attagene CIS-FACTORIAL HepG2 Assay for human Forkhead box A2 (FOXA2) (AID 2282942). The following applies: HepG2 cis-reporter transcription factor activity, 24 h; actives raise or lower the signal. An outline of the steps:
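Endogenous transcription factor activity was read in HepG2 cells carrying transiently transfected cis-promoter reporter units. After 24 h dosing, reporter mRNA was quantified by RT-PCR and capillary electrophoresis, and values fitted bidirectionally versus DMSO.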

Test [7] in a line: ATG_FoxO_CIS: Attagene CIS-FACTORIAL HepG2 Assay for human Forkhead box O (FoxO) (AID 2282943). The following applies: HepG2 Attagene cis-reporter, FoxO element, mRNA; actives raise or lower the signal. An outline of the steps: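 Read-out: fluorescence of 6-FAM-labelled reporter cDNA fragments resolved by capillary electrophoresis. Transiently transfected HepG2 cells were dosed for 24 h; activity fitted in both directions relative to DMSO controls.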

Test [8] can be described thus: ATG_GATA_CIS: Attagene CIS-FACTORIAL HepG2 Assay for human GATA Binding Protein (AID 2282944). The following applies: HepG2 GATA cis-element reporter, Attagene multiplex mRNA; actives raise or lower the signal. An outline of the steps:
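Measures endogenous transcription factor-driven reporter mRNA in HepG2 cells transiently carrying cis-regulated constructs. 24 h dosing; RNA via oligo(dT) reverse transcription, PCR, HpaI digestion, capillary electrophoresis; fitted relative to DMSO.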

Test [9] is described as follows: ATG_GLI_CIS: Attagene CIS-FACTORIAL HepG2 Assay for human Zinc Finger Protein GLI1 (AID 2282945). The following applies: HepG2, Attagene cis-factorial reporter mRNA, GLI element; actives raise or lower the signal. The method in brief: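 Transiently transfected HepG2 cells report endogenous transcription factor activity via cis-element-driven reporter units. After 24 h compound exposure, reporter mRNA was measured by RT-PCR with capillary electrophoresis; bidirectional fitting against DMSO baseline.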

The target in test [10] is Bile acid receptor (Homo sapiens) (UniProt Q96RI1). As to the kind of experiment: ATG_IR1_CIS: Attagene CIS-FACTORIAL HepG2 Assay for human Nuclear Receptor Subfamily 1 Group H Member 4 (NR1H4), IR1 submotif (AID 2282946). The following applies: IR1 reporter transcription, actives raise or lower the signal. An outline of the steps: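 Fluorescence of capillary-separated, HpaI-digested RT-PCR reporter products gave IR1-element mRNA induction in HepG2 cells 24 h after dosing. Endogenous transcription factors drove the cis-regulated reporters; activity was fitted bidirectionally against DMSO.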

Test [11] can be described thus: ATG_ISRE_CIS: Attagene CIS-FACTORIAL HepG2 Assay for human Interferon Regulatory Factor 1 (IRF1) binding to an Interferon-Stimulated Response Element (ISRE) (AID 2282948). As to conditions: HepG2 ISRE cis-reporter (Attagene), mRNA transcription readout; actives raise or lower the signal. The method in brief: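 Endogenous transcription factor activity read as reporter transcript abundance via RT-PCR and capillary electrophoresis. HepG2 cells transiently transfected, 24 h chemical exposure. Gain or loss fitted against DMSO baseline.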

A short description of test [12]: ATG_M_32_CIS: Attagene CIS-FACTORIAL HepG2 Assay for M32 Transcription Factor (Internal Marker) (AID 2282949).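 Further: background control marker of the multiplexed CIS panel rather than a real target.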 The following applies: HepG2 Attagene cis-factorial M32 reporter, mRNA; actives raise or lower the signal. An outline of the steps:
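HepG2 human liver cells transiently transfected with cis-promoter-driven multiple reporter transcription units, dosed 24 h. Reporter mRNA quantified by RT-PCR, FAM-labelled primer extension, HpaI digest and capillary electrophoresis; bidirectional fit versus DMSO baseline.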

Test [13] in a line: ATG_M_06_CIS: Attagene CIS-FACTORIAL HepG2 Assay for M06 Transcription Factor (Internal Marker) (AID 2282950). The following applies: HepG2 Attagene CIS-FACTORIAL M06 internal marker reporter; actives raise or lower the signal. An outline of the steps: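 One of many multiplexed endpoints: HepG2 reporter mRNA after 24 h dosing, detected by RT-PCR and capillary electrophoresis fluorescence; gain or loss of signal analysed against DMSO.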

For test [14], the target named is Hypoxia-inducible factor 1-alpha (Homo sapiens) (UniProt Q16665). The test can be described thus: ATG_HIF1a_CIS: Attagene CIS-FACTORIAL HepG2 Assay for human Hypoxia Inducible Factor 1 (HIF1A) (AID 2282951). The following applies: HepG2 Attagene cis-factorial HIF1a reporter transcription; actives raise or lower the signal. An outline of the steps:
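Measures endogenous transcription-factor activity through cis-regulated reporter mRNA in HepG2. Cells dosed 24 h; transcripts quantified by RT-PCR with 6-FAM-labelled products separated by capillary electrophoresis; DMSO serves as negative control.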

Test [15] addresses Hepatocyte nuclear factor 6 (Homo sapiens) (UniProt Q9UBC0). The test can be described thus: ATG_HNF6_CIS: Attagene CIS-FACTORIAL HepG2 Assay for human Hepatocyte Nuclear Factor 6 (HNF6) (AID 2282952). The following applies: HepG2 Attagene cis-factorial HNF6 reporter transcription; actives raise or lower the signal. An outline of the steps:
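Endogenous factor activity read in transiently transfected HepG2 via promoter-regulated reporter transcripts. RNA harvested 24 h post-dosing, reverse-transcribed, PCR-amplified, FAM-labelled, HpaI-digested and resolved by capillary electrophoresis; fitted in both directions against DMSO.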

Test [16] deals with Heat shock factor protein 1 (Homo sapiens) (UniProt Q00613). The test can be described thus: ATG_HSE_CIS: Attagene CIS-FACTORIAL HepG2 Assay for human Heat Shock Transcription Factor 1 (HSE) (AID 2282953). The following applies: HepG2 HSE cis-reporter, Attagene RNA transcription; actives raise or lower the signal. An outline of the steps:
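Using HepG2 with transfected cis-driven reporter constructs, compound effects on endogenous factor activity are scored as reporter mRNA change at 24 h. Detection: RT-PCR, HpaI digestion, capillary electrophoresis; bidirectional fitting to DMSO.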

Test [17] is described as follows: ATG_MRE_CIS: Attagene CIS-FACTORIAL HepG2 Assay for human Metal Responsive Element (MRE) (AID 2282954). The following applies: HepG2 MRE cis-reporter transcription, Attagene multiplex; actives raise or lower the signal. An outline of the steps: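 Measured here is mRNA induction from an MRE cis-element reporter in HepG2 after 24 h, quantified by fluorescence of labelled RT-PCR products on capillary electrophoresis; gain- and loss-of-signal fits use DMSO as baseline.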

Test [18] in a line: ATG_PBREM_CIS: Attagene CIS-FACTORIAL HepG2 Assay for human Phenobarbital-responsive Enhancer Module (PBREM) (AID 2282955). The following applies: HepG2 PBREM cis-reporter, Attagene multiplexed transcription; actives raise or lower the signal. An outline of the steps: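 Fluorescence of labelled reporter cDNA fragments, resolved by capillary electrophoresis, gives mRNA induction in transfected HepG2 cells treated for 24 h; DMSO serves as negative control and baseline.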

Test [19] can be described thus: ATG_GRE_CIS: Attagene CIS-FACTORIAL HepG2 Assay for human Glucocorticoid Response Elements (GRE) (AID 2282947). As to conditions: HepG2 GRE cis-reporter, Attagene multiplex mRNA; actives raise or lower the signal. The method in brief:
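Fluorescence intensity of reporter-specific cDNA fragments, separated by capillary electrophoresis, provides the signal. Constructs carry cis-regulating promoters in transiently transfected HepG2 liver cells; 24 h incubation; fitting is bidirectional against DMSO.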

The structures appear in SMILES notation. Active and inactive are the calls of the source. How the source made its calls: active means hit-call score of the fitted dose curve at least 0.9, where 1 is the maximum; inactive means score below 0.9.

Sequence of Bile acid receptor (Homo sapiens) (Q96RI1 whole entry, looked up): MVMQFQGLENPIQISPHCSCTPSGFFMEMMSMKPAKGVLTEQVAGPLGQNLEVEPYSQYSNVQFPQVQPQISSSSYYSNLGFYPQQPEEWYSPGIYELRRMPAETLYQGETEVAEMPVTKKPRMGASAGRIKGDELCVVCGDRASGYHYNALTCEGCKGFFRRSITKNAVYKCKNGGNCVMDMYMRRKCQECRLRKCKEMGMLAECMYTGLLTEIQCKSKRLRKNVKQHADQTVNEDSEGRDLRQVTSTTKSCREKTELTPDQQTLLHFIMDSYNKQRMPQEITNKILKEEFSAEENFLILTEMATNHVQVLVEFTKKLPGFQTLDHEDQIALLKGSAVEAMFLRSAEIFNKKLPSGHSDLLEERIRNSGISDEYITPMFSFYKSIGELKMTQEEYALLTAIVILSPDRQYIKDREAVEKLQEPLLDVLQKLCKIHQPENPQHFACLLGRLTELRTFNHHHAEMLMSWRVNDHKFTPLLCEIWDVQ
Sequence of Hepatocyte nuclear factor 6 (Homo sapiens) (Q9UBC0 whole entry, looked up): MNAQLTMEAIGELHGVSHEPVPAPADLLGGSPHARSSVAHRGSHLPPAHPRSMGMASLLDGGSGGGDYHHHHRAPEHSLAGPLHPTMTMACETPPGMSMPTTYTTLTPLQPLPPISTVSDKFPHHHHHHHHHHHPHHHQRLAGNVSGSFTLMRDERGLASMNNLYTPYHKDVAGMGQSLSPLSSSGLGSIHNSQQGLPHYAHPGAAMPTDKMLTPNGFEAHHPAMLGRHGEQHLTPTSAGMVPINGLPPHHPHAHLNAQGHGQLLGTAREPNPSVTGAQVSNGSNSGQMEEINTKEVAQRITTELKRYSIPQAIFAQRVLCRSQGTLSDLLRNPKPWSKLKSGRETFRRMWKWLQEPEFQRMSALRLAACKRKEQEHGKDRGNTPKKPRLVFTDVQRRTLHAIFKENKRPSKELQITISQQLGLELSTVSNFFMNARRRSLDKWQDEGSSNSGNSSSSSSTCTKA
Sequence of Hypoxia-inducible factor 1-alpha (Homo sapiens) (Q16665 whole entry, looked up): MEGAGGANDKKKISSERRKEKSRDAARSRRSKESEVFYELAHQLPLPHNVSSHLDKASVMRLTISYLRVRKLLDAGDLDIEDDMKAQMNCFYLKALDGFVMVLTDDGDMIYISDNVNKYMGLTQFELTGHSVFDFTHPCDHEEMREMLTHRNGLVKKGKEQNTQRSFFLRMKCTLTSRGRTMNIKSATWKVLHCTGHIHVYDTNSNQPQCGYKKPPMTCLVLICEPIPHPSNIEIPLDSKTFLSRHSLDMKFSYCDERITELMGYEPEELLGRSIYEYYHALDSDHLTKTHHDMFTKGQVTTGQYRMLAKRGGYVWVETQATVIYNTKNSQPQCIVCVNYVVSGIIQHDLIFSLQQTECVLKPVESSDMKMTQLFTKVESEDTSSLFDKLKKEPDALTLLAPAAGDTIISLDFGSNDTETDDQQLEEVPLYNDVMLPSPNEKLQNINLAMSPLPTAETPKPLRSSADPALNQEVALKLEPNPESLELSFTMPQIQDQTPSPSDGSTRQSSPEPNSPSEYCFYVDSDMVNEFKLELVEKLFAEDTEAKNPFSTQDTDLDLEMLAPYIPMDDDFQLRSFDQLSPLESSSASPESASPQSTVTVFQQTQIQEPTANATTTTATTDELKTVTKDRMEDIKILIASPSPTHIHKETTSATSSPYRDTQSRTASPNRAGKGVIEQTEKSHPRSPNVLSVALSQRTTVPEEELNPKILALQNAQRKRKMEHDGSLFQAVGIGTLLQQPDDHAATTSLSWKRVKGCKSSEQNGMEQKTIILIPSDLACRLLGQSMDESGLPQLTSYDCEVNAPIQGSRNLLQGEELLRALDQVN
Sequence of Heat shock factor protein 1 (Homo sapiens) (Q00613 whole entry, looked up): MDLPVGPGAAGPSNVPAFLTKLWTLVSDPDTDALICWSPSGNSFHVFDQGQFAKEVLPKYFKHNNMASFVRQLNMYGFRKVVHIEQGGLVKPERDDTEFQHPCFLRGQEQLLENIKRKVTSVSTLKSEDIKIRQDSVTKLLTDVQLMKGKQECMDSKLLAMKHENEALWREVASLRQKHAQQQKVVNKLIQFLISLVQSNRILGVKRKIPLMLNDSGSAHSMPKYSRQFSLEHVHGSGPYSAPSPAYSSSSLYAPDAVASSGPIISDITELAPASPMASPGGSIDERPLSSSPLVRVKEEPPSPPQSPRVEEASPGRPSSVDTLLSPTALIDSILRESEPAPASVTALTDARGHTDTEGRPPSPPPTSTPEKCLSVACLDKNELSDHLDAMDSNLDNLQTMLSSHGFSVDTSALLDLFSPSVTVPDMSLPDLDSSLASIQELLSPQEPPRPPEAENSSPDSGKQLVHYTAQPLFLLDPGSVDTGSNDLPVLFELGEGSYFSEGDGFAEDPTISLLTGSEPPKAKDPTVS
Sequence of Hepatocyte nuclear factor 3-beta (Homo sapiens) (Q9Y261 whole entry, looked up): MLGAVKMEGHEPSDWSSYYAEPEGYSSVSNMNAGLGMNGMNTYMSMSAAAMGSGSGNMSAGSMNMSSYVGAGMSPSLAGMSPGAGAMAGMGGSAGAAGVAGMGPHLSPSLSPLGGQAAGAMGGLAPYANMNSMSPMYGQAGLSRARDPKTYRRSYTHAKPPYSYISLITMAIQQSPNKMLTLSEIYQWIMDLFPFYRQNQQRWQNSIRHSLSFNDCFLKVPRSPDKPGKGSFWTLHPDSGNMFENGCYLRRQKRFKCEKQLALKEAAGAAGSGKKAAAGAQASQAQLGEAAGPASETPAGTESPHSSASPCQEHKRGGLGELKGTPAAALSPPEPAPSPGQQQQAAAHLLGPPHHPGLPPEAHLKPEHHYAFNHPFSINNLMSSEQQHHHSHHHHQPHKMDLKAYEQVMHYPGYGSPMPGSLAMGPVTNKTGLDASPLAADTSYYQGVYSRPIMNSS

Regarding `C/C=C\C/C=C/CCCCCCCCOC(C)=O`, the result in test [1], in [2], in test [3], in [4], in test [5] and in test [6] was inactive. In addition, the molecule was called inactive in [7], in [8], in test [9], in test [12], in [13] and in test [14]. Also, the result in test [15] and in [18] was inactive. Besides, the AC50 in test [10] is 122 µM (active); in test [11], 155 µM (active); in [16], 156 µM (active); in test [17], 100 µM (active).
On to `C=C[C@](C)(O)CC[C@@H]1[C@@]2(C)CCCC(C)(C)[C@@H]2CC[C@@]1(C)O`, for which the outcome in test [1], in test [2], in [3], in test [4], in [5] and in test [7] was inactive. The result in test [8], in test [9], in [10], in [19], in [11] and in test [12] was inactive. Besides, the call in [13], in test [14], in [15], in test [16], in test [17] and in [18] was inactive.
Regarding `O=C(O)C(c1ccc(Cl)cc1)c1ccc(Cl)cc1`, the outcome in [1], in test [2], in [3], in test [5], in test [6] and in test [7] was inactive. In addition, the molecule was classed as inactive in [9], in [10], in test [11], in test [12], in test [13] and in test [15]. Also, the molecule was classed as inactive in [16], in test [17] and in test [18]. For the same molecule, the AC50 is 2.68 µM (active) in test [4] and 72.1 µM (active) in test [14].
Regarding `C=CC(=O)NC(C)(C)CS(=O)(=O)O`, the result in [1], in test [2], in test [3], in test [4], in test [5] and in test [8] was inactive. Moreover, the molecule was classed as inactive in [11], in [13], in [14], in test [15], in test [16] and in [17]. For the same molecule, the result in [18] was inactive.
Take `C=C1C2CCC(C2)C1(C)C` (stereo not drawn): the result in [1], in [2], in test [3], in [5], in test [6] and in test [7] was inactive. For the same molecule, the molecule was called inactive in test [8], in [19], in test [11], in [12], in test [13] and in [14]. In addition, the molecule was called inactive in test [15], in test [16], in test [17] and in [18].
`CC(=O)OC1C2(C)CCC(C2)C1(C)C` (stereo not drawn): the outcome in test [1], in test [2], in [3], in test [4], in test [5] and in test [6] was inactive. Also, the molecule was classed as inactive in test [7], in [8], in test [9], in test [10], in test [19] and in test [11]. Also, the call in [13], in [14], in test [15], in test [16] and in test [17] was inactive.
With `CCCC(C)CCC(C)=O` (stereo not drawn), the outcome in test [1], in test [2], in [3], in [4], in test [5] and in test [6] was inactive. Further, the outcome in test [7], in [8], in test [9], in test [10], in [19] and in test [11] was inactive. Further, the molecule was called inactive in [13], in test [14], in [15], in [17] and in test [18].
Consider `CCCCCCCCCCCCCOP(=O)(O)O`, for which the result in [1], in [2], in [3], in test [4], in test [5] and in test [6] was inactive. Further, the call in test [8], in test [9], in test [19], in test [11], in test [12] and in test [13] was inactive. The molecule was classed as inactive in test [14], in test [15], in test [16], in [17] and in test [18].
